We go through 39 sequences from the supplement of paper PMC6555819.

The first test concerns RARa homodimer (NR concentration 270 nM). The experiment in a line: PBM binding z-score (relative to random genomic background probes); higher = stronger binding; sequences stand for … in GC…GCGATTGACAGCGTAGAATGAAGG
A digest of the protocol:
(§1)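 On custom Agilent 4×180K arrays, double-stranded probes with 34-nt variable regions carried direct-repeat seeds, single-nucleotide variants, half-site ablations or random human genomic background. Ligand-free nuclear receptor dimers were applied for 1 h, and binding was read with antibodies against each partner (one per run). Binding z-scores come from regression-normalized fluorescence, with the random background probes as reference.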
For the sequence TCTTGTAGATTAGCAGGTTAAGAAAGCTGGCCAA, the PBM binding z-score was 0.796.
On the same count and under the same terms, for CGAACTAGGTCAGAACAGGACAGTGAAGGATGAT the value was 0.693; for CCTACTGGCCCAAAGGTCATTGATTCCAATGCTC, 1.12.
Still for that read-out and setting: for CGAACCAGGGCATGAGTTGATAGCAAATGCCGAT the value was -0.263.
Same read-out and setting: in the case of TTCCCAAGGTGAAAGGTCGTTGATGCACGCCTTG it was -0.11.
As to CCTGCTACGTCATGGTCAGCTAATCTACAGTATG, the PBM binding z-score was -0.328.
The same measure, in the same setting: in the case of TCGAGTAGGTTACCAATGAGGCATTCAGCTTTCT it was -1.06.
The same measure, in the same setting: in the case of AGTCAAAGTTCATCTAGGTAACGTACGATATGCT it was 1.06; in that of TCTAGGTGGTCACGGAGGTCACACACGACGGGTA, 1.02; in that of ACTAGCAGGCCAAGGGTCACCCAAGATTAGTCCG, 1.35.
Same read-out and setting: for GATACAGTGTCAGCTAGAGGCCAGAGTATGGAAA the value was -0.579; for CCTTCTGGGCCATCAGGTCATTGATATCAACGTT, 0.159; for TCTTGTAGATAAACAGGAGGTTAAGAAAGATCGA, 0.379.
The sequence CCTACTGGGCCAAGGGTCATTGATTCCAATGCTC displayed a PBM binding z-score of 0.1.
As to GCTTGGAGATCAAGGTTAAGAAAGACTAAGCTAA, the PBM binding z-score was -0.305.
Same read-out and setting: for ATCTCTAGGTAAGACTCAGTTCAGCGAAGAACGC the value was 1.01.
On the same count and under the same terms, in the case of TCTAGTTTGTCACGGAGGTCACACACGACGGGTA it was 1.86.
Still for that read-out and setting: for TCTGGTAGATCAAGCAGGTTAAGAAAGCCTGAGT the value was -0.519; for TTACCAAGGTGAGCTGAGGCCGTTGATCCAACTC, -1.4; for TCTTGTAGCTCAATAGAGGTTAAGAAAGTGCGCT, -0.147.
In turn, ATCTCTAGGGAACCAAGTTCAGTGAATGCCGAAC returned a PBM binding z-score of 0.0341.
TCTATTAGTTGAAGGACAACCGACGAGTCCGTTT displayed a PBM binding z-score of 1.51.
ACTAGCAGGCCAAGTTGGGGTCACTCAAACAAAG gave a PBM binding z-score of -0.0777.
Same read-out and setting: for TTACCAATGTGAGCTGAGGTCGTTGATCCAACTC the value was -0.185.
Still for that read-out and setting: in the case of TCATATAGGTAATACAGGTGAAAATCGGCATCTA it was 1.89; in that of TCTGCTAGGTCTGTTGGTCAGCTAACGAGCTGCC, -1.79; in that of TCTAGTTGGTCACGGAGGTCAAACACGACGGGTA, 1.13.
The same measure, in the same setting: in the case of TCATTTAGGTAAAAGGTGAAAGTCGGTGTGGTAA it was 1.77; in that of CGTCCAAGGTCAGAGAGGGCAGTGAATGCCGAGT, 0.679; in that of AATACAGGGTCACTAGGCCAGACTAGGTACGAAT, 0.731.
In turn, ACTTACGGGCCAACGAGGTTATAGCACGCGTATA showed a PBM binding z-score of 0.0529.
On the same count and under the same terms, in the case of CACCCTAGGTCAGGGCCAGTATAGGAGGAACGTT it was -0.0281; in that of CGAACTAGGTCGTTGACAGGACAGTGAATAGTAA, -0.436; in that of TCGAGTAGGTTACCAAAGGGGCATTCAGCTTTCT, -0.941.
Regarding TCTTGTAGACCAGCAGGTTAAGAAAGCTGGCCAA, the PBM binding z-score was -0.568.
CCTATTAGTTGACCATAAGGGCAGCCGAAGCTCG: the PBM binding z-score turned out to be 1.64.
On the same count and under the same terms, for CATACATGGTCAGCTAGGCCAGAGTAGGGACGGC the value was 0.055; for TCTTGTAGATCAATAGAGTTTAAGAAAGTGCGCT, 0.0115; for AGAATGAGGTTATACGTAGATAAGGGAAGAAAGT, 0.439.

The next test relates to RARb:RXRa (NR concentration 270 nM, RXRa partner concentration 90 nM). Described as above. The essentials:
as §1
Regarding TCTTGTAGATTAGCAGGTTAAGAAAGCTGGCCAA, the PBM binding z-score came out at 0.197.
Still for that read-out and setting: for CGAACTAGGTCAGAACAGGACAGTGAAGGATGAT the value was 2.77; for CCTACTGGCCCAAAGGTCATTGATTCCAATGCTC, 4.44.
Same read-out and setting: for CGAACCAGGGCATGAGTTGATAGCAAATGCCGAT the value was 1.02.
Still for that read-out and setting: for TTCCCAAGGTGAAAGGTCGTTGATGCACGCCTTG the value was 3.13; for CCTGCTACGTCATGGTCAGCTAATCTACAGTATG, 0.259; for TCGAGTAGGTTACCAATGAGGCATTCAGCTTTCT, 0.723.
The sequence AGTCAAAGTTCATCTAGGTAACGTACGATATGCT displayed a PBM binding z-score of 5.06.
The same measure, in the same setting: for TCTAGGTGGTCACGGAGGTCACACACGACGGGTA the value was 3.84; for ACTAGCAGGCCAAGGGTCACCCAAGATTAGTCCG, 3.62.
Same read-out and setting: for GATACAGTGTCAGCTAGAGGCCAGAGTATGGAAA the value was 0.973; for CCTTCTGGGCCATCAGGTCATTGATATCAACGTT, 2.28; for TCTTGTAGATAAACAGGAGGTTAAGAAAGATCGA, 0.359.
On the same count and under the same terms, in the case of CCTACTGGGCCAAGGGTCATTGATTCCAATGCTC it was 3.06; in that of GCTTGGAGATCAAGGTTAAGAAAGACTAAGCTAA, 0.871.
Sequence ATCTCTAGGTAAGACTCAGTTCAGCGAAGAACGC had a PBM binding z-score of 0.277.
On the same count and under the same terms, in the case of TCTAGTTTGTCACGGAGGTCACACACGACGGGTA it was 3.54; in that of TCTGGTAGATCAAGCAGGTTAAGAAAGCCTGAGT, -0.0969; in that of TTACCAAGGTGAGCTGAGGCCGTTGATCCAACTC, 1.09.
For TCTTGTAGCTCAATAGAGGTTAAGAAAGTGCGCT, the PBM binding z-score turned out to be 0.573.
In turn, ATCTCTAGGGAACCAAGTTCAGTGAATGCCGAAC displayed a PBM binding z-score of 0.674.
Still for that read-out and setting: in the case of TCTATTAGTTGAAGGACAACCGACGAGTCCGTTT it was 0.981; in that of ACTAGCAGGCCAAGTTGGGGTCACTCAAACAAAG, 3.14; in that of TTACCAATGTGAGCTGAGGTCGTTGATCCAACTC, 0.439.
The same measure, in the same setting: in the case of TCATATAGGTAATACAGGTGAAAATCGGCATCTA it was 0.59; in that of TCTGCTAGGTCTGTTGGTCAGCTAACGAGCTGCC, 0.107; in that of TCTAGTTGGTCACGGAGGTCAAACACGACGGGTA, 3.9.
The same measure, in the same setting: for TCATTTAGGTAAAAGGTGAAAGTCGGTGTGGTAA the value was 2.05; for CGTCCAAGGTCAGAGAGGGCAGTGAATGCCGAGT, 4.88; for AATACAGGGTCACTAGGCCAGACTAGGTACGAAT, 4.3.
Sequence ACTTACGGGCCAACGAGGTTATAGCACGCGTATA showed a PBM binding z-score of 1.05.
Still for that read-out and setting: in the case of CACCCTAGGTCAGGGCCAGTATAGGAGGAACGTT it was 3.38; in that of CGAACTAGGTCGTTGACAGGACAGTGAATAGTAA, 1.18.
Still for that read-out and setting: in the case of TCGAGTAGGTTACCAAAGGGGCATTCAGCTTTCT it was 1.37; in that of TCTTGTAGACCAGCAGGTTAAGAAAGCTGGCCAA, 0.179.
The same measure, in the same setting: in the case of CCTATTAGTTGACCATAAGGGCAGCCGAAGCTCG it was 1.29; in that of CATACATGGTCAGCTAGGCCAGAGTAGGGACGGC, 0.8; in that of TCTTGTAGATCAATAGAGTTTAAGAAAGTGCGCT, 0.375.
The sequence AGAATGAGGTTATACGTAGATAAGGGAAGAAAGT displayed a PBM binding z-score of 1.37.
